Inhibition data for 94 compounds are collected here from PubChem BioAssay AID602250 (The Scripps Research Institute Molecular Screening Center, 2012).

Molecules are shown by their SMILES. The campaign covered roughly 360,000 compounds. About 2,200 (0.61%) were called active. This is one part of a sample in which actives are shown more often than they occur.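 How the source made its calls: active means inhibition above a per-plate cutoff, the plate's mean sample inhibition plus 3 SD (cut at about 24% in these data); inactive means the rest.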

The nature of the test: calcium signal blockers in parental CHO-K1 cells – cell-based, Fluo-8 calcium fluorescence, full deck, 1536-well, counter-screen for M1 antagonist project, primary screen (AID 602250).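 Further: 0% = DMSO plus EC80 ATP and 100% = DMSO alone without ATP.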 To be noted: ATP-induced calcium, Fluo-8 fluorescence, at 3 µM, hits give high values.
As for `CCCCC(=O)NCc1ccc(F)cc1`, the inhibition was -1.22% (inactive).

Take `CCSc1nc2c(c(=O)[nH]1)C(c1cccnc1)C(C(=O)OC(C)C)=C(C)N2` (centres undefined): the inhibition is 25.5% (active).

With `CCC(=O)N1Cc2cc(C(=O)NCc3cccc(F)c3)nc(-c3cccc(C4=CCCC4)c3)c2[C@H]1CCO`, the inhibition is -1.18% (inactive).

On to `CC(C)OCCCNC(=O)c1ccc(C2SCC(=O)N2Cc2ccco2)cc1` (centres undefined), for which the inhibition was -4.67% (inactive).

For `Cn1cncc1COC(=O)c1ccc(Cl)cc1`, the inhibition was 9.06% (inactive).

For the compound `N#CC1(Nc2ccc(-c3ccc(Cl)cc3)cc2)CCCC1`, the inhibition is -8.66% (inactive).

For the compound `O=C(C1CCCN(S(=O)(=O)c2ccccc2)C1)N1CCN(c2ccc(F)cc2)CC1` (centres undefined), the inhibition is -2.45% (inactive).

With `Cc1ccc(-n2nc3c(=O)n(C(C)C(=O)NCc4ccc5c(c4)OCO5)nc(C)c3c2C)cc1` (centres undefined), the inhibition was -17.4% (inactive).

In the case of `O=C(N[C@H]1C/C=C\C(c2ccc(F)cc2)N(Cc2ccccc2)C(=O)C1)OCC1c2ccccc2-c2ccccc21` (some centres undefined), the inhibition is -13% (inactive).

Take `O=C(CSc1nnnn1-c1ccc2c(c1)CCC2)Nc1ccc2c(c1)OCCO2`: the inhibition is 16.9% (inactive).

On to `CN(c1ccccc1)S(=O)(=O)c1ccc(Cl)c(C(=O)OCC(N)=O)c1`, for which the inhibition is 4.64% (inactive).

For `CC(=O)C1=CCC(c2ccccc2)N(S(=O)(=O)c2ccc(C)cc2)C1` (centres undefined), the inhibition is -16.2% (inactive).

Regarding `CCc1ccc(/C=N/NC(=O)c2ccc(OC3CCCC3)cc2)s1`, the inhibition is 3.77% (inactive).

`O=C(Nc1ccc(Cl)c(Cl)c1)c1ccccc1NC(=O)C1CC=CCC1C(=O)O` (centres undefined): the inhibition is 3.94% (inactive).

Turning to `Cc1ccccc1N1CCN(C2CCCN(C(=O)c3cn4c(C)cccc4n3)C2)CC1` (centres undefined), the inhibition was -0.61% (inactive).

Regarding `Cc1cc(C)n2c(Nc3c(C)cccc3C)c(CCc3ccccc3)nc2n1`, the inhibition was 2.51% (inactive).

On to `CCOC(=O)C1CN(S(=O)(=O)c2ccc(F)cc2)C1`, for which the inhibition was 0.12% (inactive).

Take `COc1ccc(Cl)cc1NC(=O)CN(C)C(=O)c1cn(-c2ccccc2)nc1-c1cccs1`: the inhibition was -12.4% (inactive).

For `COc1ccc(C)cc1NC(=O)CN1c2cccc3cccc(c23)S1(=O)=O`, the inhibition is -7.85% (inactive).

`COc1ccc2c(c1)C=CC1(O2)N(CCO)c2ccccc2C1(C)C` (centres undefined): the inhibition was -4.71% (inactive).

With `Cc1nn(Cc2ccc(Cl)c(Cl)c2)c(C)c1NC(=O)c1cc(C2CC2)on1`, the inhibition was -3.24% (inactive).

For `COc1ccc(OC)c(S(=O)(=O)N2CCCC(C(=O)NCCc3ccccc3)C2)c1` (centres undefined), the inhibition was -10.1% (inactive).

On to `N#Cc1c(N)sc2c1CCN(C(=O)OCc1ccccc1)C2`, for which the inhibition was -19.6% (inactive).

For the compound `O=C(Nc1ccc([N+](=O)[O-])cc1)OCCc1ccccn1`, the inhibition is -2.63% (inactive).

Take `CCSc1nc(C)c(CCOc2cccc(C)c2)c(=O)[nH]1`: the inhibition is 11.1% (inactive).

Take `O=C(Nc1ccc(Cl)cc1)c1csc([C@H]2C[C@H](O)[C@@H](CO)O2)n1`: the inhibition was 20.1% (inactive).

In the case of `O=C(CC1Sc2ccccc2NC1=O)NNc1ccc(Cl)c(Cl)c1` (centres undefined), the inhibition is -13.4% (inactive).

For `COC(=O)c1nc(NC(=O)c2ccc(F)cc2)n[nH]1`, the inhibition was -11.8% (inactive).

For the compound `Cc1n[nH]c(=O)c2c(NC(=O)CSc3cc(Cl)ccc3Cl)oc(C)c12`, the inhibition was -14.8% (inactive).

Turning to `NS(=O)(=O)c1ccc(NC(=O)COC(=O)c2c3c(nc4ccccc24)/C(=C\c2ccc4c(c2)OCO4)CCC3)cc1`, the inhibition was 26.9% (active).

On to `Cn1nccc1C(=O)NC1CCCc2c1cnn2-c1ccc(F)cc1F` (centres undefined), for which the inhibition was 28.7% (active).

As for `O=C(Nc1ccccc1C(=O)NCC1CCCO1)c1ccccc1F` (centres undefined), the inhibition is -7.11% (inactive).

As for `O=C(NCCN1CCOCC1)[C@H](Cc1ccccc1)N1C(=O)c2ccccc2C1=O`, the inhibition is -4.92% (inactive).

Regarding `CN1OC[C@@H]2CN(C(=O)c3cccnc3)[C@H](c3ccc(N4CCCCC4)cc3)C[C@@H]21`, the inhibition was 8.63% (inactive).

`O=C(CSc1nnc2ccc(-c3ccncc3)nn12)N1CCCCC1`: the inhibition is -8.71% (inactive).

Turning to `Cc1ccccc1C1=NC(C(F)(F)F)(C(F)(F)F)c2c(n(-c3ccc(F)cc3)c(=O)[nH]c2=O)N1`, the inhibition was -9.81% (inactive).

For the compound `Cn1c(=O)c2c(SCC(=O)N3CCOCC3)nc(C3CC3)nc2n(C)c1=O`, the inhibition is -6.78% (inactive).

For `COc1cccc(CNC(=O)CCC2CCCN(C(=O)c3cc(C)[nH]n3)C2)c1` (centres undefined), the inhibition was -15.8% (inactive).

In the case of `O=C(Nc1cccc(Cl)c1)OCc1ccccn1`, the inhibition is 25.6% (active).

As to `Cc1cccn2c(=O)c3cc(C(=O)NCCN4CCOCC4)c(=N)n(Cc4cccnc4)c3nc12`, the inhibition was 6.02% (inactive).

For the compound `COc1ccc(C(=O)NC(=S)N2CCNC(=O)C2CC(=O)OC(C)C)cc1` (centres undefined), the inhibition was -6.8% (inactive).

For the compound `CC(C)n1cnc2c(NCc3ccccc3)cc(OCC3CCN(C)CC3)cc21`, the inhibition is -18.6% (inactive).

Turning to `CC(NC(=O)CNC(=O)Cc1cccc2ccccc12)c1ccc(S(N)(=O)=O)cc1` (centres undefined), the inhibition was 4.92% (inactive).

As for `O=C(NC1(C(F)(F)F)N=C2SCCN2C1=O)c1ccco1` (centres undefined), the inhibition was 23.7% (active).

For `CCC(NC(=O)C1CCCC1)c1ccc(C)cc1` (centres undefined), the inhibition was -8.16% (inactive).

Take `Cc1ccc(N2C(=O)CC(Sc3ncn[nH]3)C2=O)cc1` (centres undefined): the inhibition was -12.5% (inactive).

Consider `CC(=O)Nc1ccc(S(=O)(=O)N2CCN(C(=O)c3ccccc3F)CC2)cc1`, for which the inhibition is 0.99% (inactive).

For `O/N=C(\C[n+]1ccccc1)c1ccc(Br)cc1`, the inhibition is -7.88% (inactive).

With `O=C(COC(=O)C1(c2ccc(F)cc2)CCCC1)N1CCNC1=O`, the inhibition was -20.1% (inactive).

With `O=C(Nc1ccc(Cl)cc1)OCc1cc(-c2ccccc2)on1`, the inhibition was 7.62% (inactive).

For `COc1ccc(C(=O)NCCCN2CCOCC2)cc1Br`, the inhibition is 8.25% (inactive).

As for `Cn1nccc1C(=O)NC1CCCc2c1cnn2-c1ccccc1F` (centres undefined), the inhibition was 26.9% (active).

As for `COc1ccc(-c2nn(-c3ccccc3)cc2C(=O)Nc2nccs2)cc1OC`, the inhibition was 33.9% (active).

Regarding `Cc1cccn2c(=O)c3cc(C#N)c(=NC(=O)c4cccnc4)n(CC4CCCO4)c3nc12` (centres undefined), the inhibition is 20.6% (inactive).

`Cc1nn(Cc2ccc(F)cc2)c(C)c1NC(=O)c1noc2c1CCc1ccccc1-2`: the inhibition is 24.5% (active).

Turning to `COc1cc(O)c2c(=O)c3c(O)c(O)ccc3oc2c1OC`, the inhibition is -9.49% (inactive).

With `O=S(=O)(c1cccc(S(=O)(=O)N2CCC(n3nnc4ccccc43)CC2)c1)N1CCCCC1`, the inhibition is 25.7% (active).

For the compound `CCCNC(=O)c1cc2c(c(-c3cccc(-c4ccc(C#N)cc4)c3)n1)[C@@H](CCO)N(C(=O)CC)C2`, the inhibition is 25.5% (active).

Take `CN(C)C(CNC(=O)c1cc2ccccc2o1)c1ccccc1` (centres undefined): the inhibition is -1.56% (inactive).

Take `O=C(c1cc(COc2c(F)cccc2F)on1)N1CCSCC1`: the inhibition is -8.58% (inactive).

On to `CCOc1ccc(NC(=S)N2CCC(N(C)CC3CCCO3)CC2)cc1` (centres undefined), for which the inhibition is -7.23% (inactive).

On to `CC(=O)Nc1cccc(/C(C)=N/NC(=O)c2c(-c3ccccc3Cl)noc2C)c1`, for which the inhibition was 10.5% (inactive).

On to `Cc1cc(NC(=O)Cn2nc(C(F)(F)F)c3c2CCCC3)no1`, for which the inhibition is -9.16% (inactive).

On to `O[C@H]1C[C@H](c2ccc(Cl)cc2)N(Cc2cccs2)C[C@@H]1n1cc(C2CC2)nn1`, for which the inhibition is -27.1% (inactive).

In the case of `CCC(C)NC(=O)Cn1nc(C(F)(F)F)c2c1CCC2` (centres undefined), the inhibition was -24.7% (inactive).

`Cc1c(-c2ccccc2)cn2c1-c1ccc(C)n1CC2`: the inhibition was 43.4% (active).

Take `c1ccc2c(c1)OCC(CNc1ncnc3nc[nH]c13)O2` (centres undefined): the inhibition was 44.4% (active).

Take `CC(=O)c1c(C)[nH]c(C(=O)COC(=O)CCOc2ccc(C)cc2)c1C`: the inhibition is 4.03% (inactive).

Consider `CCC(C)CN1CCC(CO)(Cc2ccccc2Cl)CC1` (centres undefined), for which the inhibition is -1.43% (inactive).

As for `CCNC(=S)NNC(=O)C1CCN(Cc2ccccc2)CC1`, the inhibition is -12.2% (inactive).

In the case of `O=C(CNS(=O)(=O)c1ccccc1)NCC(=O)OCc1ccccc1F`, the inhibition was -0.17% (inactive).

With `CCN(CC)CCn1c2c(c(SCC(=O)Nc3ccc(C(C)C)cc3)nc1=O)CCC2`, the inhibition was -0.47% (inactive).

For the compound `Cc1nn(Cc2ccccc2)c(C)c1C(=O)N1CCN(CC(=O)Nc2ccccc2Cl)CC1`, the inhibition was 23.9% (active).

On to `Cc1ccccc1C(=O)NCCN=C1NS(=O)(=O)c2ccccc21`, for which the inhibition was 27.1% (active).

Consider `C=CCNC(=S)N1CCN(CCN=Cc2c(C)[nH]n(-c3ccc([N+](=O)[O-])cc3)c2=O)CC1`, for which the inhibition is 13.7% (inactive).

`c1ccc(CCN2CN=C(Nc3nc4ccccc4o3)NC2)cc1`: the inhibition was -10.1% (inactive).

For the compound `CCN(CC(=O)NCc1cccs1)C(=O)/C=C/c1ccc(C)cc1`, the inhibition is -10.9% (inactive).

As to `CC(C)(C)C(=O)Nc1ccc(C(=O)N/N=C/c2ccccc2OC(=O)c2ccc(Cl)cc2Cl)cc1`, the inhibition was 13.2% (inactive).

For the compound `CCN1N=C(c2ccccc2)CCC1=O`, the inhibition was -1.49% (inactive).

In the case of `O=C(CCS(=O)(=O)Cc1ccccc1)Nc1ccc2c(c1)OCCO2`, the inhibition was -8.23% (inactive).

Take `CC(C)c1nc(SCC(=O)NC(=O)NC(C)(C)C)n[nH]1`: the inhibition is -2.13% (inactive).

Consider `Cc1cccc(CSc2nnc(C)c(=O)n2N)c1`, for which the inhibition is -7.07% (inactive).

Regarding `CCCCN(C)C(=O)c1ccc2c(c1)N(CC)C(=O)c1ccccc1S2(=O)=O`, the inhibition is 18% (inactive).

On to `CCCN(CCc1ccccc1)C1CCc2c(O)cccc2C1` (centres undefined), for which the inhibition was 27.5% (active).

For `CN(Cc1ccccc1F)C(=O)C(Cc1ccccc1)NC(=O)c1ccccc1` (centres undefined), the inhibition was 31.8% (active).

Consider `CN1CCc2c(sc3c2c(NCc2ccco2)nc2nnnn23)C1`, for which the inhibition is -19.9% (inactive).

With `O=C1NNC(c2ccccc2)=N/C1=C\c1ccc(Cl)cc1`, the inhibition is 3.07% (inactive).

In the case of `COc1cc(C(=O)NCc2ccc3c(c2)cc(C)n3C)cc(OC)c1OC`, the inhibition was 19.1% (inactive).

Regarding `Cc1cc2oc(=O)cc(CN(C)Cc3ccccc3)c2cc1Cl`, the inhibition is 6.2% (inactive).

As to `CC1(C)CC(=O)C(N=Nc2c(F)cccc2F)=C(O)C1`, the inhibition was -15.2% (inactive).

As for `COc1ccc(CCNc2ncnc3nc[nH]c23)cc1OC`, the inhibition was 10.8% (inactive).

On to `CCSc1nsc(NC(=O)Nc2cccc(C(C)=O)c2)n1`, for which the inhibition was 30.8% (active).

For `O=C(Nc1ccc2ccccc2c1)Nc1ccc2snnc2c1`, the inhibition is 32.6% (active).

With `O=C(Nc1ccc(-c2ccc3nncn3n2)cc1)C1CCCCC1`, the inhibition was -5.78% (inactive).

The inhibition is the drop in the measured response relative to a control, in per cent.
